NS1 function inh = inhibitors of influenza NS1 protein function; actives 0.4% (n = 270,000); Potency, µM (series often up to 46.1 µM), for the others: at the top dose activity, positive = more growth; calls by dose curve; further: actives are rising curves; nearly all actives have a fitted effect of over 50% in size
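Compounds were scored for reversing the slow growth caused by influenza A NS1 in S. cerevisiae, measured by optical density at 600 nm. Assay medium contained 2% galactose at pH 6.0; NS1-free yeast of the same strain were the positive control.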
Pf growth 96h = P. falciparum growth inhibition at 96 hour, primary screen for plastid delayed-death inhibitors | AID 504834 | actives 6.9% (n = 320,000) | Potency, µM (highest dose often 28.7 µM), inactives show at the highest dose activity change, negative = inhibition, actives largely listed as inhibitors | P. falciparum luciferase reporter growth, 96 h; further: on the % scale 0 is the no-effect control and ±100 the full control effect
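Parasite growth measured via integrated firefly luciferase reporter in P. falciparum. Infected erythrocytes at 2% hematocrit, 0.05% parasitemia final were treated 96 hours at 37 C under 5% CO2, and luminescence was read.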
AMA1 RON2 block = AMA1-RON2 (P. falciparum) interaction inhibition; Potency, µM (series often up to 58.2 µM), inactives show at the highest dose activity change, negative = inhibition, actives largely listed as inhibitors; actives 0.2% (n = 360,000); AlphaScreen AMA1-biotinylated RON2 peptide binding;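 further: 0% = vehicle wells and -100% = peptide control; nearly all actives have a fitted effect of over 45% in size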
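AMA1 (3D7) with his tag at 25 nM final met compounds first, then biotinylated RON2 peptide at 25 nM; detection used donor plus acceptor beads, 10 µg/mL apiece, read by AlphaScreen after 30 min at room temperature.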
Sm TGR inh = S. mansoni TGR enzyme inhibition. AID 485364. Q962Y6. actives 3% (n = 360,000). purified TGR, DTNB reduction, TNB absorbance 405 nm. Potency, µM (titrated, usually from 114 µM), without a hit: top-dose activity change, negative = inhibition, actives largely listed as inhibitors; further: on the % scale 0 is the no-effect control and ±100 the full control effect; nearly all actives have a fitted effect of over 60% in size
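First, TGR (20 nM dispensed) and NADPH were mixed with compound. Second, a 15 min room-temperature incubation followed. Third, further NADPH and then DTNB were added to start the reaction. Finally, TNB absorbance was monitored kinetically.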
Pf growth 48h = inhibits P. falciparum growth in the first generation, 48 h; P. falciparum luciferase growth in erythrocytes, 48 h; Potency, µM (titrated, usually from 28.7 µM), for inactives: at the top dose activity change, negative = inhibition, hits mostly inhibitors; actives 5.9% (n = 310,000); AID 504832; further: on the % scale 0 is the no-effect control and ±100 the full control effect
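Luciferase-expressing parasites in RBCs, 2% Hct / 0.1% parasitemia final; RPMI 1640 + 0.5% Albumax; 37 C, 5% CO2, one generation; luminescence read-out, lower signal = inhibition.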
An asterisk follows results filed as active; u = inconclusive; x = no result given; [ ] = remark or other dose. In the library only some 11% were active in any assay of this set; here they are far more common. Unless noted, the call rests on the fitted dose curve; in most records, active means well fitted curve in the direction sought with a large enough effect; inconclusive means small, poorly fitted or top-dose-only effect, or another doubt; inactive means no such curve, though single readings can be large; an effect the other way counts as inactive or inconclusive. Potency means the concentration at half of the fitted maximal effect.

SMILES	NS1 function inh	Pf growth 96h	AMA1 RON2 block	Sm TGR inh	Pf growth 48h
Cc1cc(/C=C2\C(=O)NC(=O)N(c3ccc(Br)cc3)C2=O)c(C)n1-c1cc(C(=O)O)cc(C(=O)O)c1	9.1%	-11.8%	u	8.91µM*	2.4%
O=C(c1nn(Cc2ccccc2)c(=O)c2ccccc12)N1CCc2ccccc2C1	0.0%	32.1%	-4.4%	15.3%	-1.0%
C=CCn1c(COc2ccccc2)nnc1SCc1ccc(C#N)cc1	-50.8%	0.928µM*	6.8%	-7.0%	-9.7%
CC(C)Cn1c(N)c(C(=O)COC(=O)C2Cc3ccccc3CN2S(C)(=O)=O)c(=O)n(C)c1=O (centres undefined)	x	u	1.3%	4.1%	11.7µM*
COc1cccc(C2CC(=O)N3CN(c4ccccc4F)CSC3=C2C#N)c1 (centres undefined)	3.7%	1.0%	5.2%	35.5µM*	x
CCN(CC)CCC(=O)Nc1cccc2c1C(=O)c1ccccc1C2=O	-3.4%	10.4µM*	-19.6%	-17.2%	-85.9%
COc1cccc(C(=O)Nc2c(C(=O)NC(C)(C)C)oc3ccccc23)c1	x	x	x	10.6%	x
COc1ccc(CCCc2nnc(SCc3nc4ccccc4c(=O)[nH]3)n2C)c(C)c1	4.1%	u	6.2%	7.8%	u
COc1cccc(-c2nc(N3CC(C)CC(C)C3)c3ccccc3n2)c1O (centres undefined)	8.4%	13.1µM*	u	2.4%	u
COc1ccc(-c2noc(CSc3nnc(Cc4ccccc4)n3-c3ccc(Cl)cc3)n2)cc1	9.8%	u	-13.4%	14.2%	x
Oc1ccc(COc2cccc3ccccc23)c2cccnc12	x	5.22µM*	x	8.91µM*	2.62µM*
O=C(NCCc1ccccc1)C1CCC(CNc2c(N3CCCCC3)c(=O)c2=O)CC1 (centres undefined)	-0.6%	11.7µM*	17.6%	-14.9%	-21.2%
Cn1c2ccccc2c(=O)c2ccc(-c3ccc4c(c3)OCO4)cc21	-3.9%	9.28µM*	-1.4%	-20.0%	55.6%
CCC(C)Sc1cccc(-c2nc3ccc(Cl)cn3c2NCc2ccccc2)c1 (centres undefined)	x	10.4µM*	48.9%	-7.1%	9.28µM*
C#CCOCCOCCOCCNc1nc(N2CCOCC2)nc(N2CCN(C(=O)[C@H](Cc3ccc(O)cc3)n3cc([C@@H](N)C(C)CC)nn3)CC2)n1 (some centres undefined)	2.1%	9.28µM*	0.0%	-22.3%	u
Cc1ccc(C)c(NC(=O)CN2C(=O)CCc3cc(S(=O)(=O)N4CCCCC4)ccc32)c1	x	x	x	-6.2%	x
CC(C)Oc1ccc2ccccc2c1CNC[C@H]1O[C@@H](n2ccc(=O)[nH]c2=O)[C@H](O)[C@@H]1O	x	x	7.4%	x	x
CCOC(=O)c1ccc(NC(=O)Nc2c(C)nn(C)c2C)cc1	-13.6%	11.7µM*	-2.7%	-3.7%	0.4%
O=[N+]([O-])c1ccc(Cl)c(S(=O)(=O)NC2=NCCC2)c1	x	15.6%	-5.6%	-5.7%	64.7%
NC1=NC[C@H](CC2CCCCC2)N1CCc1cc(C(F)(F)F)cc(C(F)(F)F)c1	12.5%	2.33µM*	4.6%	7.9%	2.94µM*
NC(=O)N/N=C/c1sc(=O)n(-c2ccccc2)c1Cl	1.1%	25.4%	-1.2%	31.6µM*	27.8%
CCCOc1c(Cl)cc(C(=O)N(Cc2cccc(OC)c2)C2CCS(=O)(=O)C2)cc1Cl (centres undefined)	x	x	x	8.2%	x
O=C(CSc1ccc(Cl)cc1)Nc1cc(-c2nc3ncccc3o2)ccc1Cl	0.7%	4.65µM*	x	0.5%	u
Cc1ccccc1OCCN1C(=O)C(=O)c2cccc(C)c21	13.4%	-19.0%	-9.9%	-5.4%	u
O=C1CCSC2(C(=O)N(Cc3ccc(F)cc3)c3ccccc32)N1c1ccc(Cl)cc1 (centres undefined)	x	x	x	4.1%	x
SMILES	NS1 function inh	Pf growth 96h	AMA1 RON2 block	Sm TGR inh	Pf growth 48h
CC(C)Cn1c(N)c(C(=O)COC(=O)c2cc(C(F)(F)F)nc3ccccc23)c(=O)n(C)c1=O	4.8%	u	2.7%	0.4%	u
O=C(Cc1cccs1)Nc1ccc(F)c(S(=O)(=O)N2CCOCC2)c1	x	6.57µM*	-8.4%	0.7%	u
Oc1ccc(/C=N/NC(=S)Nc2cccnc2)c(O)c1O	-0.7%	u	u	10µM*	u
Cc1cccc2c1N(CCOc1ccc(C(C)(C)C)cc1)C(=O)C2=O	14.0%	23.4%	-26.2%	-11.5%	10.4µM*
O=C(NCCc1ccc(Cl)cc1)C1(c2cccs2)CCOCC1	x	x	x	-1.2%	x
CSc1ccccc1NC(=O)CN(C)Cc1c(O)ccc2ccccc12	1.4%	53.0%	43.3%	0.794µM*	-2.5%
CCc1ccc(NC(=O)Cn2nc3c4ccccc4n(Cc4ccccc4)cc-3c2=O)cc1	x	x	x	4.8%	x
Nc1nonc1C(=O)N/N=C/c1cc(Br)ccc1O	-0.1%	13.0%	-8.5%	2.9%	4.15µM*
Cc1ccc(N2C(=O)CS(=O)C(c3ccccc3)C2=O)cc1C (centres undefined)	15.2%	-11.0%	-2.9%	1.12µM*	u
CCOC(=O)C1(CCOC)CCN(Cc2ccc(C3CCCCO3)s2)CC1 (centres undefined)	-0.2%	u	-21.3%	15.8%	-0.9%
O=C(CCC1CCCC1)Nc1cc(C(F)(F)F)ccc1N1CCOCC1	x	13.1µM*	-17.5%	5.8%	11.7µM*
O=c1c2c(-c3ccc([N+](=O)[O-])cc3)csc2nc2n1CCCCC2	-1.8%	10.5%	-5.0%	5.4%[57.1 µM]	u
Cc1ccccc1-c1noc(-c2ccc(NC3CCCC3)c([N+](=O)[O-])c2)n1	x	x	x	1.5%	x
CC1=Nc2ccc(C)c3nc(C)cc(c23)N1c1ccc(C)cc1	x	x	4.1%	x	x
Cc1ccc(-n2cc(CNCC3CC(=O)N(C4CC4)C3)c(-c3cccc(C)c3)n2)cc1 (centres undefined)	-6.3%	11.7µM*	-2.4%	-20.5%	u
CCCCN(C)Cc1c(C(=O)N2CCc3ccccc3C2)nc2ccc(Cl)cn12	2.2%	-8.7%	-11.6%	44.7µM*	u
Cc1ccc(N2CCN(C(=O)c3cccn4c(=O)c5ccc(Cl)cc5nc34)CC2C)cc1 (centres undefined)	x	x	x	1.6%	x
OCC1OC(c2ccc(OCc3ccccc3)cc2OCc2ccccc2)C(O)C1O (centres undefined)	x	x	-2.6%	x	x
CCc1c(C)nc(SCC(=O)N2CCN(c3ccccc3)CC2)[nH]c1=O	x	0.0%	26.3%	20.4%	27.3%
CCOc1ncccc1C(=O)Nc1ccc(S(=O)(=O)N2CCCC2)cc1	0.8%	7.3%	16.3%	17.1%	-15.4%
Cc1ccc(CSc2nccc(-c3c(C)nc4ccccn34)n2)cc1	0.0%	u	6.7%	-1.1%	13.1µM*

Screens (PubChem)
